Screens (PubChem)
Many of the other results were omitted from the sample, so hits are more common in it than they were.
Sm TGR block: S. mansoni TGR enzyme inhibition; Q962Y6; purified TGR, DTNB reduction, TNB absorbance 405 nm; Potency, µM (highest dose often 114 µM), actives largely listed as inhibitors; 360,000 compounds, 3% hits; further: nearly all actives have a fitted effect of over 60% in size
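TGR 20 nM + NADPH 100 uM (dispensed conc.), cpd preinc 15 min RT; start with NADPH (500 uM addition) then DTNB (15 mM addition). Kinetic TNB absorbance, 405 nm filter. Four-parameter Hill fit across titration.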
Cycloheximide cs: counter-screen hit for Shiga toxin inhibitors, cycloheximide; cell reporter, cycloheximide protein synthesis inhibition counterscreen; 300,000 compounds, 12% hits; max response, %; AID 2314; in the data active means max response mostly above about 13%, no sharp cut-off; inactive means mostly below about 14%; further: read at 38.3 µM for the half of the compounds with a filed dose
Shiga inhibitor: blocks Shiga toxin action in Vero cells; Vero cells, Shiga toxin protein synthesis inhibition reporter; AID 2315; 290,000 compounds, 9.2% hits; inhibition, % at 38.7 µM; in the data active means inhibition mostly above about 28%, no sharp cut-off; inactive means mostly below about 43%
TbPYK inhibitor: blocks Trypanosoma brucei pyruvate kinase; Q57TT1; TbPYK enzyme, Kinase-Glo Plus ATP luminescence, 45 min; Potency, µM (titrated, usually from 76.8 µM), usual class: inhibitors; 410,000 compounds, 0.12% hits; further: nearly all actives have a fitted effect of over 50% in size
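Activity of T. brucei pyruvate kinase was followed by Kinase-Glo Plus luminescence after the enzyme reacted 45 min at room temperature with 130 uM ADP (final) and substrate. Test compounds were added before ADP at multiple concentrations.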
LmPK inhibitor: blocks Leishmania mexicana pyruvate kinase activity | Q27686 | purified LmPK, Kinase-Glo ATP luminescence, 1 h | Potency, µM (series often up to 57.5 µM), usual class: inhibitors | 290,000 compounds, 0.37% hits
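Screened at intermediate enzyme activity to detect both inhibitors and activators: LmPK at 0.1 nM, with a 0.5 nM enzyme column as activation reference. PEP 0.5 mM, ADP 0.1 mM; ATP detected by luminescence after 1 h.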
Giardia FBPA inh: Giardia lamblia aldolase inhibition. Potency, µM (top dose mostly 59.6 µM), usual class: inhibitors. A8B2U2. AID 2451. 290,000 compounds, 0.71% hits. purified Giardia FBPA; further: nearly all actives have a fitted effect of over 55% in size
Target sequence (A8B2U2 whole entry, looked up): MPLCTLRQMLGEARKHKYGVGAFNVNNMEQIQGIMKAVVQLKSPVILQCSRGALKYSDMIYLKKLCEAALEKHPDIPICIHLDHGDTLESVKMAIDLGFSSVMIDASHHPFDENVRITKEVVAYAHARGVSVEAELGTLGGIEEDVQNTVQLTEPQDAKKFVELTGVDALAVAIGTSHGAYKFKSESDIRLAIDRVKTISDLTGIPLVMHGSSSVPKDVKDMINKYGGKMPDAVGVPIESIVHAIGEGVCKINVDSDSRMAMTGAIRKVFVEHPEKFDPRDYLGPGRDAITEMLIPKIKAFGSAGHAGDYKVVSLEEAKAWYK
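40 nM FBPA preincubated 10 min at RT with compound (up to 57.5 uM final), then substrate plus GAPDH/TPI/NAD/arsenate coupling and diaphorase/resazurin added. Fluorescence read after 20 min at RT, 525/598 nm.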
Large screens that a line does not name were inactive; ! = a repeat was not active. Unless noted, the call rests on the fitted dose curve; in most records, active means well fitted curve in the direction sought with a large enough effect; inconclusive means small, poorly fitted or top-dose-only effect, or another doubt; inactive means no such curve, though single readings can be large; an effect the other way counts as inactive or inconclusive.

CCNC(=O)C1(C)CCCN(Cc2csc(-c3ccccc3)n2)C1 (configuration not stated)	none (no result: Sm TGR block, Cycloheximide cs, Shiga inhibitor, LmPK inhibitor, Giardia FBPA inh)
CC(C)(C)C(=O)Nc1ccc(-c2nc3ccccc3s2)cc1	none (no result: Cycloheximide cs, Shiga inhibitor, LmPK inhibitor, Giardia FBPA inh)
COc1ccccc1N1CCN(/N=C/c2cc(Br)ccc2F)CC1	Cycloheximide cs 16
Cc1ccc(SCC(=O)NNC(=O)c2cncc(Br)c2)cc1	none (no result: Sm TGR block, Cycloheximide cs, Shiga inhibitor, LmPK inhibitor, Giardia FBPA inh)
NC(=S)N/N=C/c1ccc(C23CC4CC(CC(C4)C2)C3)cc1	Cycloheximide cs 22, Shiga inhibitor 79
Cc1ccc(NC(=O)[C@H](NC(=O)[C@@H]2Cc3ccccc3CN2)c2ccccc2)cc1C	Cycloheximide cs 17.4 (no result: Giardia FBPA inh)
CNC(=S)N/N=C/c1ccc2c(c1)OCCO2	Cycloheximide cs 36, Shiga inhibitor 73
O=C(O)c1nn(CCSc2ccccc2F)c(=O)c2ccccc12	Cycloheximide cs 23
O=C(Nc1ccc(Cl)cn1)c1cccnc1	Cycloheximide cs 14.5
COc1ccc(OC)c(/C=C/C(=O)NC2=NCCS2)c1	none
CC(C)OCCCNC(=O)c1ccc(NC(=O)C2CCCO2)cc1 (configuration not stated)	none
CCOC(=O)C1=CC[C@@H](c2cccc(C)c2)N(S(=O)(=O)c2ccc(C)cc2)[C@H]1C(=O)OCC	none (no result: Cycloheximide cs, Shiga inhibitor, LmPK inhibitor, Giardia FBPA inh)
CN(Cc1ccccc1)C(=O)COc1ccc(N(C)S(=O)(=O)c2ccc(F)cc2)cc1	none
CN(C)/C=C1\Cc2ccccc2C1=O	Sm TGR block inconclusive, Cycloheximide cs 46, Shiga inhibitor 113
Cc1oc(-c2ccc3c(c2)OCCO3)cc1C(=O)NCC(=O)O	none
COc1cccc2cc(C(=O)Nc3cccc(C)n3)c(=O)oc12	Cycloheximide cs 77.4, Shiga inhibitor 65.9
O=C(NCCc1ccccn1)c1ccc(OC(F)F)cc1	Cycloheximide cs 25, Shiga inhibitor 75
CCOC(=O)C1CCCN(C(=O)c2cc3cc(F)ccc3[nH]2)C1 (configuration not stated)	none
COc1ccc(C2CC(O)(c3ccccc3)Oc3cc(OC)cc(OC)c32)cc1 (configuration not stated)	Cycloheximide cs 22!, Giardia FBPA inh inconclusive
CCOC(=O)C1CCN(C(=O)Cn2cnc3sc(C)c(S(=O)(=O)N4CCOCC4)c3c2=O)CC1	none
O=C(Nc1nnc(Cc2ccccc2)s1)c1ccccc1	Cycloheximide cs 17, Shiga inhibitor 39
CN(CCOc1ccccc1)C(=O)C1CCC(=O)N(CCCN2CCCC2=O)C1 (configuration not stated)	none (no result: Giardia FBPA inh)
COc1cc(CNS(=O)(=O)c2ccc3c(c2)CC(C)N3C(C)=O)cc(OC)c1OC (configuration not stated)	none
CCOc1ccc(-n2c(=O)c3c4c(sc3n(CC(=O)Nc3cccc(C(F)(F)F)c3)c2=O)CCCCC4)cc1	none (no result: Cycloheximide cs, Shiga inhibitor, LmPK inhibitor, Giardia FBPA inh)
CCOC(=O)C1(Cc2cccc(Cl)c2)CCCN(C(=O)c2cc(C(C)C)nn2C)C1 (configuration not stated)	Cycloheximide cs 32 (no result: Giardia FBPA inh)
Cc1cc(Cl)ccc1C(=O)C1CCCN(C(=O)c2ccoc2)C1 (configuration not stated)	none
Cc1ccc(C)c(S(=O)(=O)Nc2ccc(O)c(Sc3ncn[nH]3)c2)c1	Sm TGR block 50µM, Giardia FBPA inh inconclusive
COc1ccc(/C=C/C(=O)Nc2ccccc2C(F)(F)F)cc1	Cycloheximide cs 24, Shiga inhibitor 59
Cc1nnc(Sc2nc3ccccc3o2)c2ccccc12	Sm TGR block 32µM, Cycloheximide cs 26
CCOC(=O)c1c(NC(=O)CSc2nnnn2C)sc(C)c1-c1ccc(C)cc1	Cycloheximide cs 16
COc1ccc(Oc2ncc3nc(CCc4ccccc4)c(=O)n(CCC#N)c3n2)cc1	none (no result: Sm TGR block, Cycloheximide cs, Shiga inhibitor, LmPK inhibitor)
Cc1cccc(N2C(=O)NC(=O)/C(=C/c3cc4c(cc3[N+](=O)[O-])OCO4)C2=O)c1	Sm TGR block 2.2µM, TbPYK inhibitor inconclusive
Cc1cc(N)n(-c2ccccc2C)n1	none
O=S1(=O)[C@H]2C[C@@H]3C=C[C@@]2(CN1Cc1cccc(C(F)(F)F)c1)O3	Cycloheximide cs 12
O=C(Nc1ccc(Br)cn1)c1ccc2nccnc2c1	none (no result: Sm TGR block, Cycloheximide cs, Shiga inhibitor, LmPK inhibitor, Giardia FBPA inh)
CCOc1cccc(CN2CCC(Oc3ccc(C(=O)NCc4ccccn4)cc3)CC2)c1	none
Cn1c(-c2cc3ccccc3oc2=O)nc2ccccc21	Cycloheximide cs 40, Shiga inhibitor 104
Cn1cc(C(=O)N/N=C/c2ccc3c(c2)OCO3)c2ccccc21	Cycloheximide cs 40, Shiga inhibitor 58
